Data as given in PubChem BioAssay AID1159580 (chemical genetic matrix, 2015).
Several values for one entry are separate records, joined by “and”; a condition that tells them apart may be missing. Equal entries are not always repeated. Among all 5,500 compounds or so, about 2,000 (36%) were called active. Inconclusive results (about 18%) are left out. Cut-off read from the data, not from the text of the source: active = normalized growth mostly below about 0.91 (no sharp cut-off); inconclusive = no clear call, values can overlap the other calls; inactive = mostly above about 0.92. This is one part of the list.

Assay: chemical genetic growth profiling, strain panel (AID 1159580);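 note: tested at 20 µM; growth read once vehicle control cultures reached saturation at 30 °C; 1 = growth at the plate median or of vehicle wells; lower values mean less growth of the strain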
Details: S. cerevisiae deletion strains, growth OD

Measured: normalized growth

OC[C@H]1O[C@@H](O[C@@H]2[C@@H](CO)O[C@](O)(CO)[C@H]2O)[C@H](O)[C@@H](O)[C@H]1O
inactive: locus YAL021C, strain ccr4, active compounds read low 1.02 | locus YAL026C, strain drs2, active compounds read low 1.01 | locus YAL030W, strain snc1, active compounds read low 1 | locus YBL061C, strain skt5, active compounds read low 1.02 | locus YBR009C, strain hhf1, active compounds read low 1.01 | locus YBR021W, strain FUR4, active compounds read low 0.983 | locus YBR023C, strain chs3, active compounds read low 0.995 | locus YBR171W, strain sec66, active compounds read low 1.02 | locus YBR229C, strain ROT2, active compounds read low 0.986 | locus YBR231C, strain swc5, active compounds read low 1.01 | locus YBR279W, strain paf1, active compounds read low 1.02 | locus YCL011C, strain gbp2, active compounds read low 1.01 | locus YCL016C, strain dcc1, active compounds read low 0.985 | locus YCL029C, strain bik1, active compounds read low 0.988 | locus YCL069W, strain vba3, active compounds read low 1.01 | locus YCR088W, strain abp1, active compounds read low 1 | locus YDL005C, strain med2, active compounds read low 1.03 | locus YDL035C, strain GPR1, active compounds read low 1.01 | locus YDL040C, strain nat1, active compounds read low 1.01 | locus YDL074C, strain BRE1, active compounds read low 1 | locus YDL101C, strain DUN1, active compounds read low 0.988 | locus YDL185W, strain tfp1, active compounds read low 0.992 | locus YDL192W, strain arf1, active compounds read low 0.993 | locus YDR001C, strain nth1, active compounds read low 1.01 | locus YDR069C, strain doa4, active compounds read low 1.02 | locus YDR101C, strain arx1, active compounds read low 1.01 | locus YDR137W, strain rgp1, active compounds read low 1.01 | locus YDR150W, strain NUM1, active compounds read low 0.995 | locus YDR159W, strain sac3, active compounds read low 1.01 | locus YDR162C, strain NBP2, active compounds read low 1.01 | locus YDR195W, strain ref2 1.03 | locus YDR297W, strain sur2, active compounds read low 1.01 | locus YDR318W, strain mcm21, active compounds read low 0.981 | locus YDR334W, strain swr1, active compounds read low 1.01 | locus YDR335W, strain msn5, active compounds read low 1.02 | locus YDR388W, active compounds read low 0.987 | locus YDR392W, strain spt3, active compounds read low 0.949 | locus YDR502C, strain sam2, active compounds read low 0.986 | locus YEL003W, strain gim4, active compounds read low 1.01 | locus YEL037C, strain rad23, active compounds read low 1 | locus YEL061C, strain CIN8 (second series), active compounds read low 1.02 | locus YEL061C, strain CIN8, active compounds read low 0.995 | locus YER015W, strain faa2, active compounds read low 1 | locus YER016W, strain bim1, active compounds read low 1.02 | locus YER110C, active compounds read low 0.979 | locus YER111C, strain swi4, active compounds read low 1 | locus YER155C, strain BEM2 (second series), active compounds read low 1.03 | locus YER155C, strain BEM2, active compounds read low 0.987 | locus YER167W, strain BCK2, active compounds read low 0.995 | locus YFR010W, strain ubp6, active compounds read low 1.02 | locus YGL078C, strain dbp3, active compounds read low 0.963 | locus YGL086W, strain mad1, active compounds read low 1 | locus YGL167C, strain pmr1, active compounds read low 1.02 | locus YGL173C, strain kem1, active compounds read low 1.01 | locus YGL227W, strain vid30, active compounds read low 1.01 | locus YGL240W, strain doc1, active compounds read low 1.03 | locus YGL248W, strain PDE1, active compounds read low 0.983 | locus YGL253W, strain hxk2, active compounds read low 0.99 | locus YGR135W, strain pre9, active compounds read low 0.941 | locus YGR252W, strain gcn5, active compounds read low 0.944 | locus YHR013C, strain ard1, active compounds read low 1.03 | locus YHR027C, strain rpn1, active compounds read low 1.01 | locus YHR030C, strain SLT2, active compounds read low 0.993 and 0.984 | locus YHR079C, strain IRE1 (second series), active compounds read low 0.983 | locus YHR079C, strain IRE1, active compounds read low 0.989 | locus YHR094C, strain hxt1, active compounds read low 0.979 | locus YHR129C, strain ARP1, active compounds read low 0.992 | locus YHR142W, strain chs7, active compounds read low 1 | locus YHR200W, strain rpn10, active compounds read low 0.978 | locus YIL066C, strain RNR3, active compounds read low 0.994 | locus YIL073C, strain SPO22, active compounds read low 0.973 | locus YIL125W, strain kgd1, active compounds read low 0.978 | locus YIR030C, strain dcg1, active compounds read low 0.987 | locus YJL092W, strain hpr5, active compounds read low 1.01 | locus YJL095W, strain BCK1 (second series), active compounds read low 1.01 | locus YJL095W, strain BCK1, active compounds read low 0.977 and 0.994 | locus YJL115W, strain asf1, active compounds read low 1.01 | locus YJL129C, strain trk1, active compounds read low 1.01 | locus YJL134W, strain LCB3, active compounds read low 0.995 | locus YJL154C, strain vps35, active compounds read low 1.02 | locus YJL164C, strain tpk1, active compounds read low 0.984 | locus YJL166W, strain qcr8, active compounds read low 1.01 | locus YJL168C, strain set2, active compounds read low 0.976 | locus YJL187C, strain SWE1 (second series), active compounds read low 0.993 | locus YJR043C, strain POL32, active compounds read low 1.02 | locus YJR066W, strain TOR1, active compounds read low 0.942
